From PubChem BioAssay
Activity calls are given as the source filed them. Unless noted, how the calls were made is not given here.

Tests used:
[1] = compounds binding Alexa647 anti-His antibody – biochemical, small-molecule microarray, 635 nm fluorescence, artefact control for SMM control protein annotation, primary screen (AID 1128); settings: higher = more signal;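 further: score merges feature fluorescence with signal-to-noise for each printed compound spot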
[2] = tested on: Human papillomavirus type 1a E7 protein (residues 1-88); test: HPV1a E7 small-molecule binders, primary screen, biochemical, small-molecule microarray, residues 1-88, 635 nm (AID 1129); settings: small-molecule microarray binding, fluorescence 635 nm; higher = more signal
[3] = target: Focal adhesion kinase 1 (Homo sapiens) (UniProt Q05397); test: PTK2 protein binding on printed compound slides – biochemical, small-molecule microarray, 635/667 nm fluorescence, BSA, DTT, primary screen (AID 1130); settings: 635 nm fluorescence, higher = more signal;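 further: composite of spot emission at 667 nm and signal to noise over triplicate slides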
[4] = tested on: Fibrinogen (Alexa647-labelled); test: Alexa647-fibrinogen binding to printed small molecules – biochemical, small-molecule microarray, 635/667 nm fluorescence, artefact control for SMM control-protein annotation, profiling panel (AID 1131); settings: fibrinogen-A647 binding fluorescence, higher = more signal;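 further: z-score merges 667 nm fluorescence with per-spot signal-to-noise over triplicate slides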
[5] = target: Follistatin (Homo sapiens) (UniProt P19883); test: FST protein binding to printed compounds – biochemical, small-molecule microarray, 635/667 nm fluorescence, primary screen (AID 1132); settings: 635 nm fluorescence, higher = more signal
[6] = target: Fibroblast growth factor 2 (Homo sapiens) (UniProt P09038); test: basic fibroblast growth factor binding to printed compounds – biochemical, small-molecule microarray, 635/667 nm fluorescence, primary screen (AID 1133); settings: FGF2, fluorescence 635/667, higher = more signal
[7] = JC-1 mitochondrial potential readout, lung cancer cells – cell-based, A549, JC-1 fluorescence, basal, 24 h, 100 nL, profiling panel (AID 1138); settings: higher = more signal;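 further: A549 lung adenocarcinoma cells under basal conditions with no added stimulus; test concentration not given here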
[8] = tested on: Lefty1; test: Lefty1 protein binding to printed compounds – biochemical, small-molecule microarray, 635/667 nm fluorescence, primary screen (AID 1139); settings: fluorescence 635/667, higher = more signal
[9] = tested on: wheat germ agglutinin (Triticum aestivum), Alexa647-labelled; test: Alexa647-WGA lectin binding to printed small molecules – biochemical, small-molecule microarray, 635/667 nm fluorescence, artefact control for SMM control-protein annotation, profiling panel (AID 1140); settings: WGA-A647 binding, 635 nm fluorescence, higher = more signal;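 further: score merges 667 nm feature emission with signal to noise over triplicate slides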
[10] = target: Luciferin 4-monooxygenase (Photinus pyralis) (UniProt P08659); test: inhibition of purified Photinus pyralis luciferase – biochemical, luminescence, purified enzyme, 2006 set, primary screen (AID 1141); settings: purified firefly luciferase, SteadyGlo luminescence, 30 min; higher = more signal, called active from +8 up or from −8 down;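 further: cell-free assay with purified firefly luciferase at 100 ng per well in PBS; test concentration not given here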
[11] = tested on: Wnt5a (protein binding on small-molecule microarray); test: small molecules binding Wnt5a protein – biophysical, small-molecule microarray, 635/667 nm fluorescence, primary screen (AID 1142); settings: 635 nm fluorescence, higher = more signal;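 further: fluorescence read at 667 nm with signal to noise per printed feature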
[12] = ATP-based viability of Huh7 replicon cells – cell-based, CellTiter-Glo luminescence, basal, 48 h, cytotoxicity control for HCV replication inhibitor project, primary screen (AID 1143); settings: higher = more signal, called active from +8 up or from −8 down;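 further: Huh7 hepatoma cells carrying a hepatitis C replication reporter with no stimulus; test concentration not given here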
[13] = Pseudomonas biofilm growth suppression – PAO1 strain, BacTiter-Glo luminescence, LB-PBS, primary screen (AID 1144); settings: P. aeruginosa PAO1 biofilm, 12 h, higher = more signal
[14] = basal CRE-LacZ reporter activity in PC12 – cell-based, unstimulated, primary screen (AID 1145); settings: no forskolin, luminescence, 4.5 h, higher = more signal, called active from +8 up or from −8 down
[15] = forskolin-driven CRE-LacZ activity in PC12 – cell-based, CRE-LacZ reporter, forskolin-stimulated, primary screen (AID 1146); settings: luminescence, 4.5 h, higher = more signal, called active from +8 up or from −8 down;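 further: PC12 cells with 6xCRE LacZ reporter stimulated by forskolin 10 µM; beta-galactosidase reporter signal reflecting CREB driven transcription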
[16] = target: Streptavidin (Streptomyces avidinii) (UniProt P22629); test: compounds binding control protein streptavidin – biophysical, small-molecule microarray, 635/667 nm fluorescence, artefact control for SMM compound annotation, primary screen (AID 1147); settings: higher = more signal;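 further: signal reflects streptavidin binding to arrayed compounds as a control protein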
[17] = probe aInhba binding on compound microarray – biochemical, small-molecule microarray, 635/667 nm fluorescence, primary screen (AID 1148); settings: higher = more signal;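 further: score merges 667nm spot fluorescence with signal-to-noise for antibody binding to printed compounds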
[18] = target: Torsin-1A (Homo sapiens) (UniProt O14656); test: TOR1A wild-type binding on microarray – cell lysate, small-molecule microarray, lysate, 635/667 nm, primary screen (AID 1149); settings: COS7 hTOR1A-WT lysate, 635 nm fluorescence, higher = more signal
[19] = target: Torsin-1A (Homo sapiens) (UniProt O14656); test: torsin A mutant lysate binding on microarrays – cell lysate, small-molecule microarray, COS7 lysate, 635/667 nm fluorescence, primary screen (AID 1150); settings: COS7 hTOR1A mutant lysate, 635 nm fluorescence, higher = more signal;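 further: score pools 667 nm emission and signal to noise measuring lysate protein binding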
[20] = tested on: Sonic hedgehog protein (Shh); test: Sonic hedgehog microarray binding compounds – biochemical, small-molecule microarray, 635/667 nm fluorescence, primary screen (AID 1151); settings: 635 nm fluorescence, higher = more signal;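 further: Shh protein binding to compounds spotted on small-molecule microarray slides; score combines spot fluorescence intensity with signal-to-noise across triplicate slides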

Chain of Streptavidin (Streptomyces avidinii) (P22629 whole entry, looked up): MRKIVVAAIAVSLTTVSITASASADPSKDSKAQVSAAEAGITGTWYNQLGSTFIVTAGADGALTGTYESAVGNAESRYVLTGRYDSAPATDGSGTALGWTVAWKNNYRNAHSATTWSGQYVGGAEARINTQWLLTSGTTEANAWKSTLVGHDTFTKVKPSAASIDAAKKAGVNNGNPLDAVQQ
Chain of Luciferin 4-monooxygenase (Photinus pyralis) (P08659 whole entry, looked up): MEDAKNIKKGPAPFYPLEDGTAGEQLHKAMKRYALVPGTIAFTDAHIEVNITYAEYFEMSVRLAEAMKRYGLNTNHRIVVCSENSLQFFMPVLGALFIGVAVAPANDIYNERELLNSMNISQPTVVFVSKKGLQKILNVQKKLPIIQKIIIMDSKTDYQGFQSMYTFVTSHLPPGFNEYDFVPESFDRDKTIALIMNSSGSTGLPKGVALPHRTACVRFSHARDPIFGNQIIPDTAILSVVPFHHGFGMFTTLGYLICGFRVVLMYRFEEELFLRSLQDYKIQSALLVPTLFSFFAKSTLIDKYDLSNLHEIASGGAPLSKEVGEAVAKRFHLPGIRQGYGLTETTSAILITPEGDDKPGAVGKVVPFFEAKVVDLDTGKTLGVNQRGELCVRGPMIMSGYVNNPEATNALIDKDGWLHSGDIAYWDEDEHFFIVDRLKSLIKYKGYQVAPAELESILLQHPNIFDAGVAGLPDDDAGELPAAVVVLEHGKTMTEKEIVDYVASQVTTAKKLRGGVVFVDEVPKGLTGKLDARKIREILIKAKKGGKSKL
Chain of Fibroblast growth factor 2 (Homo sapiens) (P09038 whole entry, looked up): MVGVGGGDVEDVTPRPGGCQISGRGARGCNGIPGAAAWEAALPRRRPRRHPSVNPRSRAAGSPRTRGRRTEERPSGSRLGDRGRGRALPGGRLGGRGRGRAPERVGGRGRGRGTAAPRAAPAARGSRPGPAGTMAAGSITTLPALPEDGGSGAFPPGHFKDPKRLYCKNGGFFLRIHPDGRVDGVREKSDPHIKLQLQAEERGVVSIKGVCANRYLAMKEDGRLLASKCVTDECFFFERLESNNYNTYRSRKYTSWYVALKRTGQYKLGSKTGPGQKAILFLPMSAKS
Chain of Focal adhesion kinase 1 (Homo sapiens) (Q05397 whole entry, looked up): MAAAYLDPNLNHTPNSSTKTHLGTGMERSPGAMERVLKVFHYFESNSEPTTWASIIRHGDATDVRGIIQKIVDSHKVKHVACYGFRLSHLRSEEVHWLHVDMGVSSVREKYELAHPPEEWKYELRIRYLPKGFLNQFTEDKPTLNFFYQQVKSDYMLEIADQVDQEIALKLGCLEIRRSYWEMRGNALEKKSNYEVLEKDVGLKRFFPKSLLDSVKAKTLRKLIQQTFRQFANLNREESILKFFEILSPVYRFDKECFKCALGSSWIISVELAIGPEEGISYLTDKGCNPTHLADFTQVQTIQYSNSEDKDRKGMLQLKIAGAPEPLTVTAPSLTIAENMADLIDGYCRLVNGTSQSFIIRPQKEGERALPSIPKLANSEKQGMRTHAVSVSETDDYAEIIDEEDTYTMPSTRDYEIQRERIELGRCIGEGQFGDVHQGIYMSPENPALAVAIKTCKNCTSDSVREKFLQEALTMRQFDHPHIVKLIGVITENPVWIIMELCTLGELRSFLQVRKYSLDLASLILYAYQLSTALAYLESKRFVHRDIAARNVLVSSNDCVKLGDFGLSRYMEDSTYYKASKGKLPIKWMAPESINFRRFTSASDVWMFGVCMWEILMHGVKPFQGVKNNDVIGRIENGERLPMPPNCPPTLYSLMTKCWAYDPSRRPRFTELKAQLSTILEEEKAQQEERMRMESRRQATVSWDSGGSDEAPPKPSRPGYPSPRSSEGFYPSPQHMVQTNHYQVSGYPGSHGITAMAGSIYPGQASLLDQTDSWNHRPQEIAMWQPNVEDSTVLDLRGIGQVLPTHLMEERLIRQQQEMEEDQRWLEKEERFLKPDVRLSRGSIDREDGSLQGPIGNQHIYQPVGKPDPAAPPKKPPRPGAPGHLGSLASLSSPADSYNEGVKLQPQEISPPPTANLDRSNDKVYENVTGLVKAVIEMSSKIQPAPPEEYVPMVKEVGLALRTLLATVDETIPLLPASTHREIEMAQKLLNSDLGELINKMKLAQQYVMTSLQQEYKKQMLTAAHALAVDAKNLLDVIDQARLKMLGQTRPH
Chain of Torsin-1A (Homo sapiens) (O14656 whole entry, looked up): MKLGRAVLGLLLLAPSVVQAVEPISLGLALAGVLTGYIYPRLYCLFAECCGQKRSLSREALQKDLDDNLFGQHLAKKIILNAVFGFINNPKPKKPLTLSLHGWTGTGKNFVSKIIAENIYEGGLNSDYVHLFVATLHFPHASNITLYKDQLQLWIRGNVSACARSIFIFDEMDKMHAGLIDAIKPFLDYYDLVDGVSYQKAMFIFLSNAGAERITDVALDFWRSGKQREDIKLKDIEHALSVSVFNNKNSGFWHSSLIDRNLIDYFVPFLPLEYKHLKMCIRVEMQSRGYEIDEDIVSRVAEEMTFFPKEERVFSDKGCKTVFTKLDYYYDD
Chain of Follistatin (Homo sapiens) (P19883 whole entry, looked up): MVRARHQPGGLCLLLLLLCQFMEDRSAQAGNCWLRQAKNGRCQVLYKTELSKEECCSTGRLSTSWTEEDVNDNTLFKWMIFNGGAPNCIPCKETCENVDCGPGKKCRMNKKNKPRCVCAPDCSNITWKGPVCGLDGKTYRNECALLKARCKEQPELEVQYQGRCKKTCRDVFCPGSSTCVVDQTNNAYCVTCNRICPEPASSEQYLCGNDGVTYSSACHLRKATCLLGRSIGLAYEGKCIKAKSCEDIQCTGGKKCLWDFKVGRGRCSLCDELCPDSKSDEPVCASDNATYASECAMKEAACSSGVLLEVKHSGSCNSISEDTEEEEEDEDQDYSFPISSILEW

SMILES | composite z-score [1] | composite z-score [2] | composite z-score [3] | composite z-score [4] | composite z-score [5] | composite z-score [6] | z-score [7] | composite z-score [8] | composite z-score [9] | z-score [10] | composite z-score [11] | z-score [12] | z-score [13] | z-score [14] | z-score [15] | composite z-score [16] | composite z-score [17] | composite z-score [18] | composite z-score [19] | composite z-score [20]
CC(C)NC(=O)[C@@H]1c2ccccc2C(=O)N(Cc2cc(C(F)(F)F)cc(C(F)(F)F)c2)[C@H]1c1ccc(CO)cc1 | 0.913 | 1.16 | 0.528 | 0.936 | 1 | 0.507 | 1.98 | 0.312 | 0.375 | 0.487 (inactive) | 0.133 | 0.0274 (inactive) | 0.71 (inactive) | 0.0279 (inactive) | 0.296 (inactive) | 0.0544 | 0.136 | 0.275 | 0.0913 | 0.646
O=C1O[C@H](c2ccccc2)[C@H](c2ccccc2)N2[C@H]1[C@@H](C(=O)N1CCCCCCC1)[C@]1(C(=O)Nc3ccc(C#CCCO)cc31)[C@H]2c1ccc(OCCO)cc1 | 2.99 | 1.36 | 5.23 | 0.97 | 1.52 | 1.27 | -0.421 | 1.92 | 1.64 | -0.264 (inactive) | 2.02 | -2.18 (inactive) | 0.278 (inactive) | -1.42 (inactive) | -0.757 (inactive) | 4.02 | 1.82 | 3.41 | 3.46 | 2.35
COC(=O)[C@@]1(Cc2ccc(OC)cc2)[C@H]2c3cc(C(=O)N4CCCC4)n(CCc4ccc(O)c(OC)c4)c3C[C@H]2CN1C(=O)c1ccccc1 | 0.772 | 0.23 | 0.717 | 0.219 | -0.625 | -0.46 | -0.0583 | -1.78 | 0.0523 | 0.551 (inactive) | 0.0928 | -0.666 (inactive) | -0.414 (inactive) | 2.5 (inactive) | 1.04 (inactive) | 0.199 | 0.12 | 0.168 | 0.774 | -0.909
Cc1ccc(C(C)CC(O)C2C=CC3C(=O)N(Cc4ccccc4)C(=O)C3N2n2cnnc2)o1 (stereo not given) | 1.54 | 0.942 | -0.103 | 0.923 | 0.713 | 0.0103 | -1.49 | 0.273 | 0.842 | 0.785 (inactive) | 1.36 | -0.167 (inactive) | 0.928 (inactive) | 0.323 (inactive) | 1.14 (inactive) | 0.352 | 1.36 | 0.173 | 0.663 | -0.265
COCCCNC(=O)[C@@]1(Cc2ccccc2)COC(c2ccc(OCCCO)cc2)=N1 | 2.66 | 1.21 | 0.953 | 1 | 0.645 | 0.986 | 0.814 | -1.07 | 0.509 | 0.272 (inactive) | 0.788 | -1.02 (inactive) | 0.211 (inactive) | -0.0808 (inactive) | 0.347 (inactive) | -0.207 | 0.263 | 0.673 | 0.878 | -0.795
